In the library only some 6% were active in any assay of this set; here they are far more common.
D1 agonist = agonists of human D1 dopamine receptor | 360,000 tested, 1% active | AID 504660 | activation, % at 2 µM | HEK293 T-REx D1 cells, calcium flux, agonist mode; in the data active = activation above about 30%; note: 0% is about no effect
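Tetracycline-induced HEK293 TREx D1 cells, force-coupled to calcium signalling, were dye-loaded with a no-wash calcium kit. Compound was pin-added after a 10 s baseline. Fluorescence was read kinetically at 1 cycle/s for 180 s, with calcium rises flagged as agonism.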
D1 antag = antagonists of human D1 dopamine receptor. P21728. HEK293 TREx D1 cells, calcium flux, dopamine EC80; active compounds read low. activity change, negative = inhibition, % at 10 µM. 360,000 tested, 3.2% active; in the data active = activity change below about -30%; note: % is set by controls: 0 for no effect and ±100 for the full control effect
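Allosteric or orthosteric antagonism assessed as attenuation of the calcium response to EC80 dopamine, added 180 s after compound, in induced HEK293 Trex D1 cells loaded with no-wash calcium dye.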
D1 potentiator = potentiators of human D1 dopamine receptor; AID 504651; 360,000 tested, 0.036% active; P21728; HEK293 TREx D1 cells, calcium flux, dopamine EC20 potentiation; potentiation, % at 10 µM; in the data active = potentiation above about 30%; note: 0% is about no effect
D3 antag = D3 dopamine receptor (human) antagonism; D3R cells, DiscoveRx beta-arrestin luminescence, antagonist mode; active compounds read low; 360,000 tested, 2.5% active; P35462; AID 652054; max response, negative = inhibition, %; in the data active = max response below about -50%; inconclusive = no clear call, values can overlap the other calls; note: % is set by controls: 0 for no effect and ±100 for the full control effect
Target sequence (P35462 whole entry, looked up): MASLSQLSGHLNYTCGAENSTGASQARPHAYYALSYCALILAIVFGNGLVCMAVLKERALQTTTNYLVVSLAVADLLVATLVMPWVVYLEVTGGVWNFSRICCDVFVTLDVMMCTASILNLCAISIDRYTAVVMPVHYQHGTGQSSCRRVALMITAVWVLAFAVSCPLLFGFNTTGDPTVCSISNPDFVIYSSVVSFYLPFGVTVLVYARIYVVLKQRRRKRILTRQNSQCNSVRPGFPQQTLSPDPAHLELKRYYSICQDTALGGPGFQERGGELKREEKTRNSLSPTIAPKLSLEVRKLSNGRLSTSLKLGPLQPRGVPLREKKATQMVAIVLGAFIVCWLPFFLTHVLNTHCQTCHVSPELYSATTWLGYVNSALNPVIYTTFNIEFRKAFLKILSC
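Cells expressing the human receptor were seeded at 1500 cells/well, incubated overnight at 37 degrees C in 5% CO2, then exposed to library compounds with dopamine controls for 90 minutes at 37 degrees C before luminescent detection.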
D3 ag = D3 dopamine receptor (human) agonism | AID 652048 | max activation, % | D3R DiscoveRx beta-arrestin cells, luminescence, 90 min | 410,000 tested, 0.58% active | P35462; in the data active = max activation above about 30%; note: 0% is about no effect
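Agonist mode: compounds and dopamine controls were applied to plated cells for 90 min at 37 degrees C after an overnight attachment at 1500 cells/well. Luminescent read-out followed 30 - 60 minutes at room temperature with DiscoveRx detection reagent.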
Starred values were filed as active, the others as inactive; ? = inconclusive; . = no result given; ! = a repeat was not active.

SMILES	D1 agonist	D1 antag	D1 potentiator	D3 antag	D3 ag
CSc1ccc(CNc2nc3ccccc3n3cnnc23)cc1	3	28	8	-10	-1
Cc1nc2c(c(=O)c3ccccc3n2C)c(=O)n1C1CCCCCC1	154*	9	0	1	4
CCc1ccc(C(=O)NNc2ccc(F)cc2F)cc1	0	-51*	-7	-7	10
NC(=O)CC[C@@H]1NC(=O)[C@H](CO)NC(=O)c2cc([N+](=O)[O-])cc(I)c2OCC[C@@H](C(N)=O)NC1=O	-4	2	-4	-3	7
CCOC(=O)c1c(C)[nH]c(C(=O)OC/C(O)=C(\C#N)c2nc3ccccc3[nH]2)c1C	6	-15	0	-52*	-1
COc1ccc(C(C)=O)cc1CN(c1ccccc1OC)S(=O)(=O)c1cccs1	5	-94*	1	13	6
CCCOC(=O)c1c(NC(=O)/C=C/c2cnn(C)c2C)sc(C(=O)OC)c1C	2	-6	-3	-77*	17
Cc1cccc(OCC(=O)Nc2ccc(S(=O)(=O)N(Cc3ccccc3)c3ccccc3)cc2)c1	17	7	-1	.	2
Nc1nc(NC(=O)c2cccc(S(=O)(=O)N3CCCCCC3)c2)nc(-c2ccccc2)n1	1	-6	3	-18	34*
CC1CCN(S(=O)(=O)c2ccc3c(c2)N(CC(=O)NC(C)C)C(=O)CS3)CC1	0	-14	-5	.	1
COc1ccccc1N1CCN(C(=O)c2cc3c(=O)oc4ccccc4c3s2)CC1	2	-5	0	.	-8
CC(=O)N1CCCc2ccc(NC(=O)c3ccc(OC(C)C)cc3)cc21	-2	-5	-1	.	3
C=C1CC(Cn2cc(Br)c(=O)[nH]c2=O)(c2ccc(-c3ccccc3)cc2)OC1=O (configuration not stated)	.	.	.	-89*	-4
COc1ccc(-c2noc(CCC(=O)N3CCN(c4cccc(F)c4)CC3)n2)cc1	.	.	.	100	34*
Cc1cccc(/C=C2/Sc3ccc(C(=O)NCCN4CCCC4)cc3NC2=O)c1	1	-14	-4	-7	-11
COc1ccccc1NCc1cccn1-c1nnc(N2CCOCC2)s1	1	2	8	.	2
CN1C/C(=C/c2ccncc2)C(=O)/C(=C/c2ccncc2)C1	2	7	-5	11	1
S=C(NCc1ccncc1)Nc1cc(Cl)cc(Cl)c1	15	-31*	-13	11	-10
CC1=C(C(N)=O)C(c2ccc(C)cc2)n2nc(SCc3ccccc3)nc2N1 (configuration not stated)	-1	2	1	.	2
Cc1ccc(S(=O)(=O)NCc2ccc3c(c2)OCO3)cc1C	-1	-14	-6	?	-6
CCN(CCN(C)C)C(=O)C1CCN(S(=O)(=O)c2c(C)noc2/C=C/c2ccccc2F)CC1	28	-37*	-7	-54*	-2
O=C1NC(=Nc2ccccc2Cl)SC1(CO)CO	3	5	-3	-7	-21
COc1ccccc1NS(=O)(=O)c1cc(NC(=O)C(C)(C)C)ccc1N1CCOCC1	0	0	-12	2	14
CN(C)c1ccc(CNC(=O)C2CCN(C(=O)c3ccc(-n4ccc5ccccc54)s3)CC2)cc1	1	-17	-2	.	4
COC(=O)N/N=C/c1cc([N+](=O)[O-])cc(Br)c1O	2	6	-3	-98*	-15
SMILES	D1 agonist	D1 antag	D1 potentiator	D3 antag	D3 ag
CCn1c(SCc2ccc(Cl)cc2Cl)nc2nc3c(cc2c1=O)CCCC3	1	-43*	1	16	3
C[C@H](CCCC(C)(C)O)[C@H]1CC[C@H]2[C@@H]3CC=C4C[C@@H](O)CC[C@]4(C)[C@H]3CC[C@]12C	.	.	.	.	-10
c1ccc(-n2nnnc2-n2ccnc2)cc1	1	-97*	0	-3	-6
Cc1nc2c(-c3ccccc3)c(C)[nH]n2c(=O)c1Cc1ccc(Br)cc1	-1	1	-3	.	-5
O=C(CNC(=O)c1ccc(F)cc1)N/N=C/c1cc(Br)ccc1OC(=O)/C=C/c1ccco1	4	-45*	-15	-27	-16
COc1ccc(-c2cnn3c4c(c(C)nc23)CCN4C(C)C)cc1OC	0	-17	1	33	41*
Cc1ccc(CCNC(=O)c2cc3sccc3n2Cc2ccc(C)cc2)cc1	7	-4	-3	.	-22
CCOC(=O)c1sc2nc(NC(=O)C(C)(C)C)sc2c1C	10	-21	-6	33	34*
CN1CCN(CC(O)(c2ccc(Cl)cc2)c2ccc(Cl)cc2)CC1	24	-30*	-8	-20	-6
CCOc1ccc(-n2ccnc2SCC(=O)Nc2cccc3ccccc23)cc1	2	14	-5	.	5
COc1cc(OC)cc(C(=O)NCC2CCCN(Cc3ccc(SC)cc3)C2)c1 (configuration not stated)	4	-22	-1	?	-18
COc1cc(C(C)=O)ccc1OCC(O)CN1CCN(S(=O)(=O)c2ccccc2)CC1 (configuration not stated)	0	-31*	0	-10	3
CN(C)C(=O)/C(=C/c1ccc(-c2cccc([N+](=O)[O-])c2)o1)NC(=O)c1ccccc1	5	-56*	-2	1	18
O=[N+]([O-])c1ccccc1S(=O)(=O)N(CC(O)CN1CCCCC1)c1ccccc1 (configuration not stated)	2	5	3	-18	-23
COc1ccc(-c2cc(C#N)nc(N3CCN(C)CC3)n2)cc1	0	-7	-1	?	-24
CCOC(=O)C1=C(N)Oc2c(oc(CO)cc2=O)C1c1ccc(Cl)cc1 (configuration not stated)	0	11	2	-26	-2
Cc1ccc(NC(=O)c2oc3ccc(S(=O)(=O)N4CCC5(CC4)OCCO5)cc3c2C)cc1C	-2	-32*!	-3	61	-12
Cc1c(-c2nc3ccccc3[nH]2)cnn1C	1	-30*	-2	11	-4
Cc1ccc(S(=O)(=O)N/N=C\c2cn(-c3ccccc3)nc2-c2ccccc2)cc1	2	-4	7	11	17
CCN(CC)C(=O)c1sc2c(c1C)c(=O)n(-c1ccccc1)c(=O)n2Cc1c(C)cc(C)cc1C	0	4	-3	.	2
CC(C)C[C@@H]1NC(=O)[C@H](CCCN)NC(=O)[C@H](C(C)C)NC(=O)[C@@H]2CCCN2C(=O)[C@@H](Cc2ccccc2)NC(=O)[C@H](CC(C)C)NC(=O)[C@H](CCCN)NC(=O)[C@H](C(C)C)NC(=O)[C@@H]2CCCN2C(=O)[C@@H](Cc2ccccc2)NC1=O	.	.	.	.	31*
O=c1cc(CSc2n[nH]c(-c3ccccc3)n2)[nH]c2ccccc12	-1	-20	-1	.	-5
CCCNC(=O)COC(=O)c1ccccc1C(=O)c1ccc(Cl)c([N+](=O)[O-])c1	-1	-30	-6	-101*	-21
Cc1ccnc2c1ccc1c(C)ccnc12	1	9	-1	-100*	-18
COc1ccc(N2CCN(C(=O)CN3C(=O)NC4(CCCc5ccccc54)C3=O)CC2)cc1 (configuration not stated)	3	-3	-1	-74*	-10

Screening results from PubChem.
